Screening results deposited in PubChem BioAssay by National Center for Advancing Translational Sciences (NCATS).
HPGD block – HPGD (human) dehydrogenase inhibition | AID 894 | 150,000 tested, 4.3% active | purified HPGD, NADH fluorescence kinetic, PGE2 substrate | Potency, µM, for the others: at the top dose activity change, negative = inhibition, usual class: inhibitors | P15428; further: on the % scale 0 is the no-effect control and ±100 the full control effect
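20 nM HPGD preincubated 15 min at room temperature with compound in 50 mM Tris-HCl pH 8, 0.01% Tween 20. Started with 1 mM NAD+ and 30 uM prostaglandin E2; NADH fluorescence (360/450 nm) read 5 times over 30-s intervals, last minus first.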
HTT ATP protect – cytoprotection in Huntington HTT-Q103 PC12 cell model; Potency, µM (titrated, usually from 56.4 µM), for inactives: cytoprotection (ATP increase), hits mostly activators; 230,000 tested, 0.14% active; PC12 HTT-Q103 induced, cytoprotection, ATP luminescence, 40 h; active means well fitted curve in the direction sought with a large enough effect; inconclusive means small, poorly fitted or top-dose-only effect, or another doubt; inactive means no such curve, though single readings can be large; an effect the other way counts as inactive or inconclusive; further: % of control where 0% means no effect; nearly all actives have a fitted effect of over 45% in size
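Stable PC12 Q103-GFP cells in serum-supplemented, phenol red-free DMEM; induction by tebufenozide at 100 nM final; compound dose series; cell viability quantified luminescently from ATP.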
Lamin A splicing – modulators of lamin A splicing; Potency, µM (doses to about 46.1 µM), without a hit: at the highest dose ratio change, negative = inhibition, usual class: inhibitors; AID 1487; HeLa LMNA splicing GFP/RFP minigene ratio, 48 h; 200,000 tested, 0.01% active; active means well fitted inhibition curve with a large enough effect in the signal ratio, with a control signal flat, not every such curve was filed as active; inconclusive means small, poorly fitted or top-dose-only effect, or effect the other way, or a change in a side signal; the % refers to the signal ratio; further: on the % scale 0 is the no-effect control and ±100 the full control effect
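Read-out is the ratio of GFP to DsRed2 object intensity, acquired by 488 nm laser-scanning cytometry on HeLa lamin A-EGFP minigene reporter cells. Compound incubation 48 hrs at 37 °C in Opti-MEM with 2% FBS; DMSO 0.5% final.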
ALDH1A1 inh – ALDH1A1 (human) enzyme inhibition | P00352 | Purified ALDH1A1, NADH fluorescence, propionaldehyde substrate | Potency, µM (series often up to 75.3 µM), for the others: top-dose activity, negative = inhibition, most hits filed as inhibitors | 220,000 tested, 7.3% active | AID 1030;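 further: plate controls were no enzyme wells and a reference inhibitor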
Target sequence (P00352 whole entry, looked up): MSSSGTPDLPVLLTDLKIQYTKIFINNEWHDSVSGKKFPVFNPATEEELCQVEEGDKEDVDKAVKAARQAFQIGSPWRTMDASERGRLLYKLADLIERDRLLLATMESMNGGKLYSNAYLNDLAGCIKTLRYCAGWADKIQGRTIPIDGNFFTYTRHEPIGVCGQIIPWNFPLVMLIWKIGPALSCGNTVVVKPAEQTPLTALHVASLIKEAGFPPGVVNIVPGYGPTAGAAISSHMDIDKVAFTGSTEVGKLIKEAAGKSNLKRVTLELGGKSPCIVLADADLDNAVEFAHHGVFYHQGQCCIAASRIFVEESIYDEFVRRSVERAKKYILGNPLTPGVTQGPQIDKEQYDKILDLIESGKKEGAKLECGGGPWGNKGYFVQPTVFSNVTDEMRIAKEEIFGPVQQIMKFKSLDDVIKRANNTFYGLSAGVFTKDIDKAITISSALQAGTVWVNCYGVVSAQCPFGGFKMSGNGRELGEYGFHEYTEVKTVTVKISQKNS
HttQ103 aggreg – inhibitors of mutant huntingtin aggregate formation in PC12 cells; PC12 HttQ103-GFP aggregates, Acumen cytometry, 40 h; Potency, µM (series often up to 46.1 µM), without a hit: at the top dose activity change, negative = inhibition, usual class: inhibitors; 220,000 tested, 1.1% active; AID 1688; active means well fitted curve in the direction sought with a large enough effect; inconclusive means small, poorly fitted or top-dose-only effect, or another doubt; inactive means no such curve, though single readings can be large; an effect the other way counts as inactive or inconclusive; further: on the % scale 0 is the no-effect control and ±100 the full control effect; nearly all actives have a fitted effect of over 60% in size
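PC12 cells stably carrying ecdysone-inducible HTT exon 1 Q103–GFP were induced with tebufenozide (100 nM final) and treated with library compounds in titration. GFP aggregates in lysates were counted by laser scanning cytometry.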
* = called active by the depositor; ? = inconclusive; / = no result shown; [ ] = another dose, or the depositor's remark. Hits are enriched below; roughly 8.8% of the tested compounds scored in any of these assays. Unless noted, the call rests on the fitted dose curve; in most records, active means well fitted inhibition curve with a large enough effect (not every such curve was filed as active); inconclusive means small, poorly fitted or top-dose-only effect, or another doubt; inactive means no such curve, though single readings can be large or run the other way. Potency means the concentration at half of the fitted maximal effect.

SMILES	HPGD block	HTT ATP protect	Lamin A splicing	ALDH1A1 inh	HttQ103 aggreg
O=C(CN1CCC(n2nnc3cc(C(F)(F)F)ccc32)CC1)NCc1cccs1	0.6%	12.6%[10 µM]	?	3.1%	-27.1%
CC(C)c1nn2c(=O)cc(COC(=O)c3ccccc3NC(=O)c3cccc(Cl)c3)nc2s1	/	/	-2.9%[46 µM]	/	/
CCOc1cccc(/C=N/NS(=O)(=O)c2ccc(C)c([N+](=O)[O-])c2)c1O	/	-18.4%	-11.7%[46 µM]	3.98µM*	-4.4%
CCOC(=O)c1sc(NC(=O)CSc2nccc(C)n2)c(C#N)c1C	-8.3%	0.1%	2.2%	-1.4%	12.1%
Cc1ccc(C(=O)c2oc3ccccc3c2NC(=O)c2cc(-c3ccccc3)on2)cc1F	/	/	20.1%[46 µM]	/	/
CCN(CC)S(=O)(=O)N1CCC(C(=O)NCCN2CCOCC2)CC1	-15.3%	3.7%	6.9%	10µM*	0.5%
COc1ccc(-n2c(COc3ccc4c(c3)OCO4)nnc2SCC(=O)O)cc1	/	1.3%[10 µM]	/	2.51µM*	9.3%
COc1cc(OC)cc(-c2nc(-c3ccccc3OC)no2)c1	-13.2%	-8.5%[10 µM]	-2.1%	-4.8%	-3.1%
O=C1CC2(CCCC2)CC(=O)N1CCNC[C@H]1COc2ccccc2O1	-0.8%	-44.7%[1.9 µM]	/	?	/
O=C(N/N=C\c1ccco1)Nc1cccc(Cl)c1	-29.2%	20.9%[10 µM]	-7.2%	28.2µM*	12.2%
Cc1[nH]nc2c1C1(C(=O)Nc3ccc([N+](=O)[O-])cc31)C(C#N)=C(N)O2 (stereo not given)	-8.3%	19.4%	2.1%	8.4%	14.7%
C=CCN=C1NN=C(c2ccc3c(c2)OCCO3)CS1	/	-61.0%[10 µM]	-3.1%[46 µM]	20µM*	4.3%
Clc1ccccc1-c1nc(/C=N/N2CCOCC2)c2ccccn12	/	-23.0%	-14.1%[46 µM]	39.8µM*	10.9%
O=C(C1=NN[C@@H]2C(=O)N(c3ccccc3C(F)(F)F)C(=O)[C@H]12)c1cnccn1	/	-5.8%[10 µM]	/	/	-27.1%[9.22 µM]
O=c1[nH]c2ccc(Cl)cc2c(O)c1-c1ccccc1	-8.7%	22.0%	-0.7%	5.5%	-13.2%
O=C(NCc1cccs1)c1nc2c(nnn2Cc2ccccc2Cl)c(=O)[nH]1	6.31µM*	-2.9%[10 µM]	?	-1.0%	?
O=C(Nc1nc(-c2ccccc2)cs1)c1cccc([N+](=O)[O-])c1	-19.1%	-52.7%	0.9%	?	?
CC(C)(C)c1cc(/C=C(\C#N)C(N)=S)cc(C(C)(C)C)c1O	?	-50.2%	?	2.82µM*	/
COC(=O)c1ccc(OCC2c3cc(OC)c(OC)cc3CCN2C(=O)c2ccc(F)cc2)cc1 (stereo not given)	/	/	-11.4%[46 µM]	/	/
COc1ccc(OC)c(C(=O)CSc2nnc(Cc3cccs3)n2C)c1	-20.9%	-3.6%	10.4%	22.4µM*	-18.9%[9.22 µM]
O=S(=O)(c1cccc2nsnc12)N1CCN(c2ccccc2F)CC1	/	11.2%[10 µM]	?	22.4µM*	2.5%[9.22 µM]
CSc1ncnc2c1ncn2C1OC(CO)C(O)C1O (stereo not given)	-14.0%	/	?	6.2%	/
CCOc1ccc(C2CC(=O)NC(NC(=O)c3cccc(Cl)c3)=N2)cc1 (stereo not given)	/	/	9.5%[46 µM]	/	/
CCOC(=O)N/N=C/C=C/c1ccccc1[N+](=O)[O-]	/	-0.1%	-12.8%[46 µM]	10µM*	-2.9%
COCCN(CCOC)c1nc(C)nc2c1nc(-c1ccccc1)n2CCN1CCCC1	?	7.5%	/	?	/
COc1ccc(C(=O)/C(=C/c2cccs2)c2nc3ccccc3o2)cc1	35.5µM*	?	?	2µM*	1.1%
Cc1cc(C)cc(Oc2nc(-c3ccccc3)cc(C)c2S(C)(=O)=O)c1	?	-4.0%	?	14.1µM*	-14.2%
Cn1nc(C(=O)OCCN2C(=O)c3ccccc3C2=O)c2ccccc2c1=O	20µM*	0.5%	-6.3%	3.1%	-15.7%
COc1cc(NC(=O)O[C@@H]2C(=O)c3cc(Br)ccc3O[C@H]2c2ccc3c(c2)OCO3)cc(OC)c1OC	-11.9%	?	/	-9.8%	/
CCOC(=O)CNC(c1ccccc1)c1cc(Br)ccc1NC(=O)CCN1CCOCC1 (stereo not given)	31.6µM*	30.0%[10 µM]	?	?	-2.5%
